Assay outcomes: PubChem BioAssay, several laboratories
A selection: hits, their analogues and other compounds. The true share with any hit is near 0.5%.
cardiac RTF act: cardiac RTF calcium sensitization; activation, % at 7.2 µM; P19429+P45379; hit rate 0.24% among 340,000; IANBD-labeled TnC RTF fluorescence at EC20 calcium; 0% EC20 calcium, 100% full calcium;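 active = activation above the mean over all tested compounds plus 3 SD, cut at about 30% in these data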;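 also: rise in fluorescence read as greater calcium sensitivity of cardiac thin filaments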
LANA DNA inh: inhibitors of KSHV LANA C-terminal domain DNA binding; inhibition, % at 9 µM; hit rate 0.078% among 340,000; MBP-C-LANA/FAM-LBS DNA binding, fluorescence polarization;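 active = highest replicate inhibition at or above 60% at 9 µM, even if other replicates fall short; inactive = all replicates below 60% inhibition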;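 also: 0% = neutral control wells and 100% = 4 µM acridine orange control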
Keap1 Nrf2 FP: disrupts human Keap1 binding to Nrf2 peptide. Q14145. Keap1 Kelch-Nrf2 peptide fluorescence polarization, 1536-well. inhibition, % at 9.4 µM. hit rate 0.15% among 340,000. AID 504523; in the data active = inhibition above about 12%; inconclusive = no clear call, values can overlap the other calls; inactive = below about 7.3%;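 also: human Keap1 Kelch domain with fluorescein labeled Nrf2 9mer peptide probe; 0% = neutral control wells and 100% = peptide positive control; higher means more block of Keap1 binding to Nrf2 peptide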
Target sequence (Q14145 whole entry, looked up, the tested form may be a part): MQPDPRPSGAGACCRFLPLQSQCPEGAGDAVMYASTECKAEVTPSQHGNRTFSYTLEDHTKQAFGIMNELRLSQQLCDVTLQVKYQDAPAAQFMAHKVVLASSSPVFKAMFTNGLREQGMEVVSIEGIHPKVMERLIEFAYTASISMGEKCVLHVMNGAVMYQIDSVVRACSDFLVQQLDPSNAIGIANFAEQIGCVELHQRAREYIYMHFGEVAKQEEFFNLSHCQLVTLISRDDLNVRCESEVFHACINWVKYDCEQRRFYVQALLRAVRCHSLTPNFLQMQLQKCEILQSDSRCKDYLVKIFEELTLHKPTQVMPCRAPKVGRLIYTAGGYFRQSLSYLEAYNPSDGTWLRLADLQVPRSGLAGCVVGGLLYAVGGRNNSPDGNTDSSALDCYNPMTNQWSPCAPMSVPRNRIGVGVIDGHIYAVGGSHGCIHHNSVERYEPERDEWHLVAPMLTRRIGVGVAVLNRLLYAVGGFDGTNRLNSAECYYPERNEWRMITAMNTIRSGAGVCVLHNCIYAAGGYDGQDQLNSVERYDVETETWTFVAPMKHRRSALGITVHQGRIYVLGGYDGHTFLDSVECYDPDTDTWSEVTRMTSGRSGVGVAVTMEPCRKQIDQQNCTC
Cardiac RTF inh: cardiac RTF calcium desensitization; hit rate 0.12% among 340,000; inhibition, % at 7.15 µM; IANBD-labeled cardiac RTF, Ca2+ fluorescence; P19429+P45379;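 active = inhibition above the mean inhibition of all tested compounds plus 3 SD, cut at about 17% in these data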;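 also: assay run at fixed EC70 calcium of 1.6 mM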
An asterisk follows results filed as active; i = inactive; ? = inconclusive; + = active, no number.

SMILES	cardiac RTF act	LANA DNA inh	Keap1 Nrf2 FP	Cardiac RTF inh
CS(=O)(=O)c1ccc(Cl)c(NC(=O)COC(=O)c2ccc(F)cc2Cl)c1	1	71*	1	-5
CCOC(=O)C1CCN(C(=O)COC(=O)c2nn(C)c(=O)c3ccccc23)CC1	-1	0	-2	-1
Cc1ccccc1NC(=O)C1CCN(C2=NS(=O)(=O)c3ccccc32)CC1	8	61*	1	-5
COC(=O)/C=C1\SC(=Nc2ccc(Cl)c(Cl)c2)NC1=O	1	-1	-2	2
CCN(CC)c1ccc(/C=C(\C#N)C(=O)c2ccc(Br)cc2)cc1	559*	6	-19	-488
COc1ccc(N=C2NC(=O)S/C2=C\c2ccc(N(C)C)cc2)cc1	174*	3	-5	-114
c1ccc2c(c1)CCCN2Cc1nnc2n1CCCCC2	37*	21	5	-54
CC1CCN(c2ccc3c(c2)S(=O)(=O)c2cccc(C(=O)NCc4ccc(F)cc4)c2C3=O)CC1	105*	27	4	3
COc1ccc(C2C(C(C)=O)=C(C)N=c3s/c(=C\c4cc(C)n(C)c4C)c(=O)n32)c(OC)c1 (stereo unspecified)	110*	2	-17	-120
COc1ccc(/C=c2\s/c(=C/C(=O)c3ccc(C)cc3)[nH]c2=O)cc1OC	30*	2	-4	-42
CN(C)c1ccc(/C=C(\C#N)C(=O)c2ccccc2)cc1	80*	6	-11	-106
CC1=C[C@H](C)[C@H](c2c(F)cccc2Cl)CC1=O	7	3	-2	-19
CCc1ccccc1NC(=O)C1=CN2CCS(=O)(=O)N=C2C=C1	-3	2	-9	-6
O=C(CSc1nncs1)Nc1nnc(-c2ccccc2)o1	-4	1	-5	1
c1coc(-c2nc(-c3ccco3)c(-c3ccco3)nc2-c2ccco2)c1	-36	6	-3	107*
CC(C)CN(C(=O)C1=NN(c2ccccc2)C(=O)CC1)c1c(N)n(Cc2ccccc2)c(=O)[nH]c1=O	-4	0	3	5
CN1C=CC=C/C1=C1\SC(=S)N(CC(=O)O)C1=O	-1	-1	-5	-7
CCN(CCCNC(=O)C1c2ccccc2C(=O)N(CCOC)C1c1ccc(F)cc1)Cc1ccccc1 (stereo unspecified)	1	83*	3	-9
O=C1c2ccccc2C(=O)c2c(O)c(O)cc(O)c21	3	11	7	-4
CCOC(=O)/C(C#N)=C\c1ccc(N2CCN(C/C=C/c3ccccc3)CC2)cc1	76*	1	-8	-70
CCCNC(=O)Cn1c(=O)/c(=C/c2ccc(-c3ccc([N+](=O)[O-])cc3)o2)s/c1=C\C(=O)C(C)(C)C	52*	1	-8	-75
COc1ccccc1C(=O)NN(C)C1=NS(=O)(=O)c2ccccc21	60*	2	2	-2
O=C(O)c1ccc(NC2=C(Cl)C(=O)c3ccccc3C2=O)cc1	5	4	9.3*	0
Cc1cc2oc(=O)cc(-c3cc4ccccc4o3)c2cc1O	-6	-1	-1	-13
O=C(NCc1ccc(F)cc1)c1cccc2c1C(=O)c1ccc(N3CCC(Cc4ccccc4)CC3)cc1S2(=O)=O	232*	28	0	-441
SMILES	cardiac RTF act	LANA DNA inh	Keap1 Nrf2 FP	Cardiac RTF inh
CN1/C(=C/C=C(C#N)C#N)C(C)(C)c2ccccc21	1	150*	-226	-4
O=C(c1ccccc1)N1CCN(C(=O)c2nn3c(C(F)(F)F)cc(-c4ccccc4)nc3c2Br)CC1	0	0	-3	7
O=C(Nc1ccc2nc3n(c(=O)c2c1)CCCCC3)C(=O)N1CCN(c2ccc(F)cc2)CC1	-1	0	-2	0
CN1\C(=C/C=C/C=C/C=[N+](C)C)C(C)(C)c2ccccc21	218*	-10	-36	-411
C=CCNC(=O)N1CCC(n2nccc2NC(=O)CCCc2ccccc2)CC1	2	-1	-6	-3
O=[N+]([O-])c1ccc(Cl)c2c1C1C=CCC1C(c1ccccn1)N2 (stereo unspecified)	5	-1	-1	-10
O=C(Nc1ccc(F)cc1)Nc1nnc(-c2ccccc2)o1	-4	0	2	-2
CCN1C(=O)/C(=C/C=C2/SCCN2C)SC1=S	136*	-1	-7	-128
Cc1ccccc1OCC(=O)OCC(=O)NCc1ccccc1	-4	0	0	7
O=C1/C(=C/c2ccc(N3CCCC3)cc2)NC(=S)N1C1CC1	56*	-4	-32	-152
Cc1cc(=O)[nH]c2c1cnn2C(C)c1ccccc1 (stereo unspecified)	6	-1	-3	2
CCOC(=O)CC(=O)CSc1nc(-c2ccc3c(c2)OCO3)cc(C(F)(F)F)c1C#N	40*	7	1	-12
O=c1cc(-c2ccccc2)oc2cc(O)c(O)c(O)c12	2	4	-1	2
Cc1cc(C(=O)Nc2ccc([N+](=O)[O-])cn2)cs1	4	-3	-2	0
CN1CCS/C1=C\C=C1/SC(=S)N(CC(=O)O)C1=O	268*	-95	-424	-315
N#CN1CCC(NS(=O)(=O)c2ccc(C(F)(F)F)cc2)CC1	11	1	-3	0
COc1cc(/C=C2\SC(=Nc3ccccc3)NC2=O)cc(Cl)c1O	63*	-31	-8	-92
S=C1SCN(Cc2ccccc2)CN1Cc1ccccc1	1	0	-2	-2
C/C(=N\NC(=O)c1cc2c(s1)CCC(C)C2)c1ccc[nH]1 (stereo unspecified)	37*	29	-145	-29
Cc1ccc(C)c(NC(=O)CCc2ccc(C)o2)c1	-2	-3	0	-3
CC(=O)OCCn1c(C)[n+](CCOC(C)=O)c2cc(Cl)c(Cl)cc21	6	1	-7	-9
N#Cc1ccc(OCC(=O)NCC(c2cccs2)N2CCOCC2)cc1 (stereo unspecified)	-4	0	3	-6
O=C(NC1CC1)c1cccc2c1C(=O)c1ccc(N3CCC(Cc4ccccc4)CC3)cc1S2(=O)=O	99*	13	3	-148
C=C(C)C(=O)Nc1cccc(C2=NOC3(C2)C[C@@H](C(N)=O)N(C(=O)C2(C)CC2)C3)c1 (stereo partly specified)	3	105*	-1	-4
Cc1ccc(C2OC34CCCCCC3C(C#N)(C(=N)O4)C2(C#N)C#N)cc1 (stereo unspecified)	6	-2	-2	-3
Cc1ccc(S(=O)(=O)OCC(=O)Nc2ccc(C(=O)O)c(O)c2)cc1	-6	62*	-5	-10
COC(=O)c1ccc(CS(=O)(=O)c2ccc(F)cc2)o1	32*	4	0	-3
O=C(OCC(=O)N1CCC(Cc2ccccc2)CC1)c1cncc(Br)c1	3	-1	-4	-6
CCCC(C(=O)Nc1ccc2c(C)cc(=O)oc2c1)c1ccccc1 (stereo unspecified)	-2	0	-4	2
